Assay results reported in PubChem BioAssay AID720517 (National Center for Advancing Translational Sciences (NCATS), 2013).
Results filed as inconclusive are left out. Unmarked numbers belong to inactive results. Calls follow the shape of the dose curve; as a rule, active = well fitted activation curve with a large enough effect; inconclusive = small, poorly fitted or top-dose-only effect; inactive = flat fitted curve, though single readings scatter.

Test: qHTS for Inhibitors of Cell Surface uPA Generation: FP59 Counterscreen for Cherry-picked Compounds; also: 0% is about no effect
Details: FP59 anthrax toxin cytotoxicity counterscreen, cells; series mostly up to 115 µM; activity (protection from FP59): at the top concentration

| SMILES | activity (protection from FP59) [%] |
| --- | --- |
| CCN(CC)CCCNC(=O)c1cn(C)c(=O)c2c1c1ccccc1n2C | -1.3 |
| CCN(CC)S(=O)(=O)c1ccc(C(=O)Nc2nnc(COC)o2)cc1 | -0.922 |
| Cc1ccc(NC(=O)c2ccc(=O)[nH]n2)cc1S(=O)(=O)Nc1ccccc1Cl | -1.47 |
| COCCn1nnnc1C(C(C)C)N1CCCC(C)C1 (stereo not drawn) | -1.3 |
| CCc1ccccc1N1C(=O)CC(Sc2nccc(C)n2)C1=O (stereo not drawn) | -1.23 |
| COc1cccc(NC(=O)c2nnn(CC(=O)Nc3cc(C)cc(C)c3)c2N)c1 | -1.39 |
| COc1ccc(CCN=c2c([N+](=O)[O-])nn(-c3cccc(C)c3)n2O)cc1OC | -0.651 |
| Cc1ccc(-n2ncc(C(=O)NC3CC3)c2C2CCN(C(=O)OC(C)(C)C)CC2)cc1 | -1.39 |
| Cc1ccc(/C=N/NC(=O)c2ccc3nc[nH]c3c2)s1 | -1.64 |
| CCOC(=O)C1(CC2CCCCO2)CCN(Cc2nccn2-c2cccc(C)c2)CC1 (stereo not drawn) | -0.834 |
| CCOC(=O)CN1C(=O)N[C@@H](c2ccccc2)C(C(C)=O)=C1C | -1.48 |
| O=C(N/C(=C\c1cccc([N+](=O)[O-])c1)C(=O)N1CCOCC1)c1ccc([N+](=O)[O-])cc1 | -0.98 |
| CCC(CC)Nc1ccc(C(CC(N)=O)NC(=O)Cc2ccc(Br)cc2)cc1[N+](=O)[O-] (stereo not drawn) | -0.93 |
| CN(C)C(=O)NC(NC(=S)Nc1ccccc1)C(Cl)(Cl)Cl (stereo not drawn) | -0.348 |
| COC(=O)Cc1c(C)c2ccc(OCC(=O)N3CCCC(C)C3)c(C)c2oc1=O (stereo not drawn) | -1.33 |
| Clc1ccccc1N1CCN(c2ncnc3nc[nH]c23)CC1 | -1.5 |
| O=C(NCC1CCCO1)c1ccc(NC(=O)c2ccc([N+](=O)[O-])cc2)cc1 (stereo not drawn) | -1.25 |
| Cn1c(=O)c(=O)n(C)c2cc(S(=O)(=O)CCC(=O)Nc3ccc(F)cc3)ccc21 | -1.37 |
| O=c1[nH]c2ccccc2cc1CN(CC1CCCO1)S(=O)(=O)c1ccccc1 (stereo not drawn) | -1.45 |
| Cc1ccccc1NC(=O)N1CCN(c2ncccn2)CC1 | -1.2 |
| COc1ccc(C(=O)N[C@H](C(=O)NCc2cccs2)C(C)C)cc1 | -1.2 |
| Cc1ccc(N=C2SCCCN2C(=O)c2cccc(N3C(=O)CCC3=O)c2)cc1Cl | -1.37 |
| COc1ccc(CN2CCN(Cc3ccc(C(F)(F)F)cc3)CC2)cc1 | -1.38 |
